Sampled rows, rich in hits. Any-hit rate of the full collection: about 6.3%.
S2 tox = reduces viability in counter-screen for ATXN expression inhibitors | S2 cells (HEK-293 line with an ATXN2-luciferase reporter) viability, CellTiter-Fluor protease fluorescence, 24 h | Potency, µM (series often up to 56.7 µM), actives largely listed as cytotoxic | 400,000 compounds, 0.49% hits | AID 651635; note: nearly all actives have a fitted effect of over 40% in size
Gal4-VP16 FLuc = counter-screen for ROR gamma inhibitors: Gal4-VP16 reporter. Drosophila S2 Gal4-VP16 UAS-luciferase, luminescence, 20 h. Potency, µM (highest dose often 53.6 µM), without a hit: at the top dose activity, negative = inhibition, most hits filed as inhibitors. 310,000 compounds, 3.5% hits;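 note: Gal4-VP16 expression switched on by copper sulfate through the metallothionein promoter; % is set by controls: 0 for no effect and ±100 for the full control effect; nearly all actives have a fitted effect of over 50% in size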
ATXN2 expr inh = reduces ATXN2 reporter expression in HEK-293 cells; HEK-293 ATXN2-luciferase reporter, luminescence, 24 h; Potency, µM (series often up to 57 µM), for the others: at the highest dose activity change, negative = inhibition, hits mostly inhibitors; 360,000 compounds, 0.72% hits; note: % is set by controls: 0 for no effect and ±100 for the full control effect; nearly all actives have a fitted effect of over 55% in size
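ATXN2-luciferase reporter cells (luciferase flanked by upstream and downstream ATXN2 gene portions) were treated 24 h at 37 °C with compounds at up to 57 uM. SteadyGlo luminescence gave expression; GF-AFC fluorescence gave viability.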
RORgamma inh = blocks mouse ROR gamma transcriptional activity; Potency, µM (doses to about 53.6 µM), without a hit: at the top dose activity change, negative = inhibition, actives largely listed as inhibitors; 310,000 compounds, 5.4% hits; AID 2551; Drosophila S2 Gal4-RORgamma UAS-luciferase reporter, 20 h; note: % is set by controls: 0 for no effect and ±100 for the full control effect; nearly all actives have a fitted effect of over 60% in size
Target sequence (P51450 whole entry, looked up, the tested form may be a part): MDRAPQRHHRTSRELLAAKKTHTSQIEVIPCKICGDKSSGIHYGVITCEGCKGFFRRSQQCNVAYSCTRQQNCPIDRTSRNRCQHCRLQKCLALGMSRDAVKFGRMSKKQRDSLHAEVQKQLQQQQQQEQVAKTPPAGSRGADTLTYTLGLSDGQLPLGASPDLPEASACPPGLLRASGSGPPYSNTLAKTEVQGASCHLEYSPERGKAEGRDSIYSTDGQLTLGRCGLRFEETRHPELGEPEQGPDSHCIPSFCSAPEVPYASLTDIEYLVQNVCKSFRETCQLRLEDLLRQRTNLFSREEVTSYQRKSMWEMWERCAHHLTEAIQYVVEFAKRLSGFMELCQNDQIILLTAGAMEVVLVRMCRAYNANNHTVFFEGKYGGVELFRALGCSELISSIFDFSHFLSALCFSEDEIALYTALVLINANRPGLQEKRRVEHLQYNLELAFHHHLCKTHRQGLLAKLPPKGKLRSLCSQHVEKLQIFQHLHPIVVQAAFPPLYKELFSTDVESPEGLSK
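Using a luciferase readout, inhibitors were identified by reduced reporter activity in Drosophila cells coexpressing a copper-inducible Gal4–ROR gamma fusion and UAS-driven Photinus luciferase, incubated 20 hr after 700 uM copper sulfate.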
TGFb inhibitor = blocks TGF-b signaling; HepG2 CAGA-GFP TGF-b/SMAD3 reporter, GFP fluorescence, 18 h; TGF-beta stimulated, 500 pg/mL final; Potency, µM (highest dose often 46.1 µM), for inactives: at the top dose activity, negative = inhibition, hits mostly inhibitors; 410,000 compounds, 1.2% hits; AID 588855; note: % is set by controls: 0 for no effect and ±100 for the full control effect; nearly all actives have a fitted effect of over 65% in size
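HEPG2 CAGA-GFP reporter cells (1000/well, DMEM with 1% FBS) received compounds, then recombinant TGF-beta at 500 pg/mL final for 18 hours at 37 degrees C. Per-cell GFP summed per well was normalised to unstimulated and stimulated DMSO controls before curve fitting.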
HepG2 viability = kills HepG2 cells in TGF-b inhibitor counter-screen | HepG2 CAGA-GFP viability, ATP luminescence, 18 h | Potency, µM (series often up to 46.1 µM), for inactives: top-dose activity change, negative = cytotoxicity, usual class: cytotoxic | 410,000 compounds, 0.76% hits
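CellTiter-Glo luminescence gave cytotoxicity after 18 hours at 37 degrees C. The cells were HepG2 CAGA-GFP in 1% FBS DMEM, stimulated with 500 pg/mL TGF-beta after compound addition. %Activity was normalised to no-cell wells (complete cell-killing) and DMSO (no toxicity), and curves were fitted and classified.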
* marks the source's active call; other numbers are inactive results; i = inactive; ? = inconclusive; / = no result shown; ! = a repeat was not active; [ ] = another dose, or the depositor's remark. Calls come from the whole dose curve; as a rule, active = well fitted curve in the direction sought with a large enough effect; inconclusive = small, poorly fitted or top-dose-only effect, or another doubt; inactive = no such curve, though single readings can be large; an effect the other way counts as inactive or inconclusive. Potency is the fitted concentration of half-maximal effect.

SMILES	S2 tox	Gal4-VP16 FLuc	ATXN2 expr inh	RORgamma inh	TGFb inhibitor	HepG2 viability
Cc1ccc(N(NC(=O)C(O)(c2ccccc2)c2ccccc2)C(=O)CCl)cc1	18µM*	7.9µM*	28µM*	6.3µM*	?	16µM*
COc1ccccc1-c1cc(C(=O)Nc2cccnc2Cl)no1	i	-2%	-6%	1%	21%	9%
CN(Cc1nc(-c2cccnc2)no1)S(=O)(=O)c1ccc2ccccc2c1	i	0%	5%	24%	-8%	-33%
COc1ccc(OC)c(/C=N/NC(=O)c2csc3ccccc23)c1	i	0%	-6%	13µM*	28%	1%
Cc1ccc(S(=O)(=O)N2C[C@H]3C(=O)C[C@@H](c4ccccc4)N(S(=O)(=O)c4ccccc4)[C@H]3C[C@H]2c2ccccc2)cc1	i	/	0%	/	-2%	-2%
Cc1onc(-c2ccccc2)c1C(=O)N/N=C/c1cccc(O)c1	i	-10%	-16%	2%	-25%	-26%
OC1CCN(Cc2ccc(OCc3ccccc3)cc2)CC1	i	?	-25%	10µM*	7%	-3%
CSCCC(=O)N1CCCC(N2CCN(c3cccc(C(F)(F)F)c3)CC2)C1 (stereo not drawn)	i	-2%	/	26%	-2%	0%
O=C(Cc1ccc(OCc2ccccn2)cc1)NO	/	/	/	/	-10%	-27%
CN1CCN(C(=S)c2cn(Cc3ccccc3F)c3ccccc23)CC1	?	6%	-17%	11µM*	-20%	-30%
C=Cc1ccc(CSc2nc(-c3ccc(C)cc3)nc3c2Cc2c(CO)cnc(C)c2O3)cc1	?	/	3%	/	-15%	-16%
COc1ccc(NC(=S)Nc2ccccc2C(F)(F)F)cc1	i	?	1%	11µM*	1%	-6%
CC(=O)NC(NC(=S)Nc1ccc(N=Nc2ccccc2)cc1)C(Cl)(Cl)Cl (stereo not drawn)	?	5µM*	-34%	7.1µM*	?	-48%
O=C(COc1ccccc1Cl)Nc1ccc(N2CCN(C(=O)c3ccccc3)CC2)cc1	?	-29%	18µM*	?	?	-28%
C[C@H]1CN([C@@H](C)CO)S(=O)(=O)c2ccc(Br)cc2O[C@H]1CN(C)C(=O)Cc1ccccn1	i	/	2%	/	-18%	-31%
O=C(Nc1nc2n(n1)C(c1ccc(Cl)cc1)C=C(c1ccccc1)N2)c1ccco1 (stereo not drawn)	/	/	4%	/	12%	-24%
Cc1cccc(NC(=S)NCc2ccc3c(c2)OCO3)c1	i	16µM*	5%	11µM*	-12%	12%
CC(C)[C@@H](CO)NC(=O)c1ccc2c3n(nc2c1)-c1ccccc1CO3	i	?	-1%	?	8%	-67%
C=CCNc1nc(-c2cc3ccccc3o2)cs1	i	?	63%	-33%	5%	-2%
Cc1cccc(NS(=O)(=O)Cc2ccccc2)n1	i	-5%	9%	29%	0%	16%
COc1ccc(/C(N)=N/OC(=O)c2ccco2)cc1	i	10µM*	68%[11.3 µM]	7.9µM*	0%	-29%
COc1cccc(OC)c1C(=O)NC(=S)NCc1cccnc1	i	-4%	9%	-9%	-5%	6%
Cc1cc(C)cc(OCCNC(=O)c2cc(S(=O)(=O)N3CCOCC3)ccc2F)c1	i	-10%	-31%	3%	-14%	-16%
O=C(CCN1C(=O)/C(=C\c2cccs2)SC1=S)NC1=NCCS1	?	?	-12%	?	-2%	0%
CC(C)(C)c1nc(SCC(=O)c2ccccc2)c2ccccc2n1	i	?	33%	20µM*	?	-4%
O=S1(=O)N=C(Nc2nc3c(s2)CCCC3)c2ccccc21	i	1.3µM*	16%	0.45µM*	?	-38%
C[n+]1c(/C=C/c2ccc(N)cc2)sc2ccccc21	/	/	/	/	-12%	-12%
CC(=O)Nc1ccc(SCC(=O)c2cc(C)n(Cc3cccs3)c2C)cc1	i	?	-4%	-1%	7%	-11%
Cc1ccc(NC(=O)c2ccccc2NS(=O)(=O)c2ccc(Cl)s2)cc1	i	20µM*	?	?	?	-69%
CCN(CC(=O)NCCc1ccc(S(N)(=O)=O)cc1)Cc1nc2ccccc2c(=O)[nH]1	i	20µM*	1%	6.3µM*	-6%	3%
